Bioassay records: PubChem BioAssay, National Center for Advancing Translational Sciences (NCATS)
DT40 TDP1 no CPT – qHTS for Inhibitors of human tyrosyl-DNA phosphodiesterase 1 (TDP1): qHTS in cells in absence of CPT | AID 686978, 2013 | DT40 Tdp1-/- hTDP1 cells, no CPT, ATP luminescence, 48 h | Potency, µM (titrated, usually from 46.2 µM), for the others: top-dose activity change, negative = growth inhibition, usual class: inhibitors | 420,000 tested, 15% active; further: potency means the concentration at half of the fitted maximal effect; nearly all actives have a fitted effect of over 55% in size
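Compound effects on proliferation are scored in DT40 Tdp1-/-;hTDP1 cells in the absence of CPT. ATP levels (CellTiter-Glo luminescence) are recorded after a ≥48 hr, 37 °C incubation.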
HT1080 IDH1KD tx – qHTS for induction of synthetic lethality in tumor cells producing 2HG: qHTS for the HT-1080-IDH1KD cell line. HT-1080 IDH1 knockdown viability, ATP luminescence, 48 h. Potency, µM (series often up to 46.1 µM), inactives show top-dose activity, negative = toxicity, hits mostly cytotoxic. AID 686971, 2013. 360,000 tested, 2% active;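 further: potency means the concentration at half of the fitted maximal effect; 0% = DMSO wells and -100% = cell-free medium wells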
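CellTiter-Glo luminescence after 48 h compound exposure at 37 degrees C of IDH1-knockdown HT-1080 cells in 5% FBS RPMI. %Activity scaled between DMSO wells and cell-free media wells, with curves fitted and assigned curve classes.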
DT40 TDP1 CPT – qHTS for Inhibitors of human tyrosyl-DNA phosphodiesterase 1 (TDP1): qHTS in cells in presence of CPT; chicken DT40 Tdp1-/-;hTDP1 cells + 20 nM CPT, ATP luminescence, 48 h; Potency, µM (highest dose often 46.2 µM), without a hit: top-dose activity change, negative = growth inhibition, actives largely listed as inhibitors; 420,000 tested, 12% active; further: potency means the concentration at half of the fitted maximal effect; nearly all actives have a fitted effect of over 55% in size
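Chicken DT40 Tdp1-/- cells complemented with human TDP1, 400 cells/well, exposed to compounds plus 20 nM camptothecin for at least 48 h at 37 C; viability read as ATP content by CellTiter-Glo luminescence.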
ALOX12 inh – Primary qHTS assay for inhibitors of human arachidonate 12S-lipoxygenase (ALOX12): Round 2; Potency, µM (doses to about 108 µM), for the others: at the highest dose activity change, negative = inhibition, hits mostly inhibitors; purified 12hLO, xylenol orange hydroperoxide absorbance; 580,000 tested, 1.1% active; AID 1671190, 2021; Polyunsaturated fatty acid lipoxygenase ALOX12 (Homo sapiens), P18054; further: potency means the concentration at half of the fitted maximal effect
Target sequence (P18054 whole entry, looked up): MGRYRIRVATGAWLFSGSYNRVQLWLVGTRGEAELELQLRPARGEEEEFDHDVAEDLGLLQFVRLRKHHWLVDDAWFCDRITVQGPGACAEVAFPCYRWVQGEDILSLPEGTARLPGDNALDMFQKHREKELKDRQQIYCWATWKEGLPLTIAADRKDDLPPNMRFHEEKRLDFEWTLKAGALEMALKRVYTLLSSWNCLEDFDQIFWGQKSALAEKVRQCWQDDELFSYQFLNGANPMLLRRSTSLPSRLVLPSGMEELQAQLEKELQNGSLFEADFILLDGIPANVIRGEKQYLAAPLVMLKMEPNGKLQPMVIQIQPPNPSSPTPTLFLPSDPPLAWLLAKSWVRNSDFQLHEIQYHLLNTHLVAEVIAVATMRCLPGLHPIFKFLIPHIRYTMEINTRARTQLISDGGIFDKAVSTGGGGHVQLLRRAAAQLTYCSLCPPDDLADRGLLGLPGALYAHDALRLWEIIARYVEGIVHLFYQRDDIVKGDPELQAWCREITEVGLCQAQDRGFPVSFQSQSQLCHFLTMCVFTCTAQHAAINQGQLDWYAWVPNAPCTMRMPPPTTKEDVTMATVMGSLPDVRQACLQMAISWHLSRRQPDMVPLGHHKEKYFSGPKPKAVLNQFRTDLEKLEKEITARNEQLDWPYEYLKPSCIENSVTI
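Purified human 12hLO (150 nM final) in 25 mM Hepes, 0.01% Triton X-100, pH 7.0 was preincubated 15 min at room temperature with compound. Then 40 uM arachidonic acid was added, 30 min. Hydroperoxide was read by Fe-XO absorbance ratio 573/405 nm.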
IL-1B inflam inh – qHTS for Inhibitors of Inflammasome Signaling: IL-1-beta AlphaLISA Primary Screen; activity change, % at 57.5 µM; AID 743279, 2014; THP-1 LPS/ATP IL-1B secretion, AlphaLISA, 16 h; hits give low values; 360,000 tested, 4.7% active; in the data active means activity change below about -50%; inconclusive means mostly about -30% to -49%
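THP-1 cells pretreated 1 hr with compounds (up to 57.5 uM final), then stimulated with LPS (250 ng/mL final) plus ATP (1.25 mM final); secreted IL-1B measured by AlphaLISA after 16 hr, decreased signal indicating inhibition.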
HT1080-NT tox – qHTS for induction of synthetic lethality in tumor cells producing 2HG: qHTS for the HT-1080-NT fibrosarcoma cell line; HT-1080-NT fibrosarcoma viability, CellTiter-Glo ATP luminescence, 48 h; 360,000 tested, 1.6% active; Potency, µM (highest dose often 46.1 µM), for inactives: top-dose activity, negative = less viability, usual class: cytotoxic;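 further: NT is the 2HG producing partner of a matched IDH1 knockdown line; potency means the concentration at half of the fitted maximal effect; 0% = DMSO-treated cells and -100% = media-only wells without cells; nearly all actives have a fitted effect of over 55% in size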
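HT-1080-NT; 750 cells/well; 5% FBS RPMI; 48 h compound, 37 degrees C; CellTiter-Glo luminescence; curve fitting and curve-class assignment.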
An asterisk follows results filed as active; [ ] = another dose, or the depositor's remark. Only a selection was taken, and hits are over-represented in it overall. Unless noted, the call rests on the fitted dose curve; in most records, active means well fitted curve in the direction sought with a large enough effect; inconclusive means small, poorly fitted or top-dose-only effect, or another doubt; inactive means no such curve, though single readings can be large; an effect the other way counts as inactive or inconclusive. Unless noted, on the % scale 0 is the no-effect control and ±100 the full control effect.

`O=C(NNS(=O)(=O)c1ccc([N+](=O)[O-])cc1)c1ccc([N+](=O)[O-])cc1` gave DT40 TDP1 no CPT -21.1%, HT1080 IDH1KD tx 12.1%, DT40 TDP1 CPT 3.6%, ALOX12 inh -25.7%, IL-1B inflam inh 3.2 and HT1080-NT tox 12.7%.
`CCOC(=O)c1cccc(NC(=O)CCC2CCCCC2)c1` gave ALOX12 inh 6.9%.
For Cc1cc(C(=O)N/N=C/c2cc(Br)cc(Br)c2OC(=O)c2cccc(F)c2)n[nH]1 the results were DT40 TDP1 no CPT 5.8µM*, HT1080 IDH1KD tx -18.2%, DT40 TDP1 CPT 5.8µM*, ALOX12 inh -9.1%, IL-1B inflam inh 78.0 and HT1080-NT tox -5.5%.
For COc1ccccc1Cn1c(C(C)NC(=O)c2ccco2)nc2ccccc21 (stereo not drawn) the results were ALOX12 inh -3.3%.
`Cc1ccc(OCCC(=O)N2CCN(c3ccc(O)cc3)CC2)cc1` gave DT40 TDP1 no CPT 16.4µM*, HT1080 IDH1KD tx 7.31µM*, DT40 TDP1 CPT inconclusive, ALOX12 inh inconclusive, IL-1B inflam inh 23.5 and HT1080-NT tox inconclusive.
O=C(Nc1ccccc1)c1oc2ccccc2c1NC(=O)c1nn(-c2cccc(Cl)c2)ccc1=O was read as ALOX12 inh 1.1%.
O=C(C1CC1)N(Cc1ccc2c(c1)CN(S(=O)(=O)c1ccc(F)c(F)c1)CCO2)c1ccccc1 was read as ALOX12 inh -0.5%.
`CC(=O)c1ccc(N2CCN(C(=O)Nc3ccc(F)cc3F)CC2)cc1` gave DT40 TDP1 no CPT -22.3%, HT1080 IDH1KD tx 4.9%, DT40 TDP1 CPT inconclusive, ALOX12 inh -5.7%, IL-1B inflam inh -10.4 and HT1080-NT tox 16.4%.
For COc1cc(OC)cc(C(=O)Nc2ccc3nc4n(c(=O)c3c2)CCCCC4)c1 the results were DT40 TDP1 no CPT 11.6µM*, HT1080 IDH1KD tx -21.3%, DT40 TDP1 CPT inconclusive, ALOX12 inh 10.0%, IL-1B inflam inh -10.0 and HT1080-NT tox -29.9%.
Cc1nc2nc(-c3cccs3)[nH]c2cc1Br was read as DT40 TDP1 no CPT 16.4µM*, HT1080 IDH1KD tx inconclusive, DT40 TDP1 CPT inconclusive, ALOX12 inh 111.8%, IL-1B inflam inh inconclusive and HT1080-NT tox inconclusive.
COc1ccccc1/C=C/c1nc(S(=O)(=O)c2ccccc2)c(NCCN(C)C)o1 was read as DT40 TDP1 no CPT 20.6µM*, HT1080 IDH1KD tx -5.5%, DT40 TDP1 CPT inconclusive, ALOX12 inh inconclusive, IL-1B inflam inh -27.2 and HT1080-NT tox -20.0%.
Screening O=C(Nc1ccc(Br)cc1F)c1ccc2nsnc2c1 returned DT40 TDP1 no CPT 8.2µM*, HT1080 IDH1KD tx 1.7%, DT40 TDP1 CPT inconclusive, ALOX12 inh -2.8%, IL-1B inflam inh 4.0 and HT1080-NT tox -1.5%.
Screening CCN1C(=O)[C@H]2[C@@H](c3ccc(-c4ccccc4)cc3)N3CCCC[C@@]3(C(=O)OC)[C@H]2C1=O returned DT40 TDP1 no CPT 18.4µM*, HT1080 IDH1KD tx -21.7%, DT40 TDP1 CPT inconclusive, ALOX12 inh -6.2%, IL-1B inflam inh -5.9 and HT1080-NT tox -21.0%.
`O=C(NC(CN1CCCC1)c1ccccc1)c1cc2ccccc2oc1=O` (stereo not drawn) gave ALOX12 inh -0.4%.
`O=C(Nc1ccc(Br)cc1F)c1ccncc1` gave DT40 TDP1 no CPT -28.7%, HT1080 IDH1KD tx 4.1%, DT40 TDP1 CPT -9.6%, ALOX12 inh 138.7%, IL-1B inflam inh inconclusive and HT1080-NT tox 8.8%.
CC(C)c1ccc(C2C3=C(COC3=O)Nc3c2c(=O)n(C)c(=O)n3C)cc1 (stereo not drawn) was read as ALOX12 inh -0.7%.
`CC(=O)c1ccc(NC(=S)Nc2ccc3cn[nH]c3c2)cc1` gave DT40 TDP1 no CPT inconclusive, HT1080 IDH1KD tx -0.2%, DT40 TDP1 CPT inconclusive, ALOX12 inh -25.0%, IL-1B inflam inh -72.8* and HT1080-NT tox -1.5%.
Screening Cc1noc(C)c1COC(=O)c1cnc(Cl)c(Cl)c1 returned DT40 TDP1 no CPT 16.5%, HT1080 IDH1KD tx inconclusive, DT40 TDP1 CPT 22.0%, ALOX12 inh 0.1%, IL-1B inflam inh -54.1* and HT1080-NT tox inconclusive.
Screening COc1ccc(CC(=O)Nc2nc3ccccc3[nH]2)cc1 returned DT40 TDP1 no CPT inconclusive, HT1080 IDH1KD tx -13.5%, DT40 TDP1 CPT inconclusive, ALOX12 inh -11.1%, IL-1B inflam inh -3.9 and HT1080-NT tox 2.1%.
For COc1ccccc1N1CCN(c2ncnc3c2c(-c2ccccc2)cn3-c2cccc(C)c2)CC1 the results were DT40 TDP1 no CPT inconclusive, DT40 TDP1 CPT 18.4µM* and ALOX12 inh -5.9%.
Screening O=C(N/N=C/c1ccccc1OC(=O)c1ccc2c(c1)OCO2)c1cccc(F)c1 returned DT40 TDP1 no CPT 1.3µM*, HT1080 IDH1KD tx inconclusive, DT40 TDP1 CPT 1.16µM*, ALOX12 inh -3.1%, IL-1B inflam inh 121.6 and HT1080-NT tox inconclusive.
Cc1ccc(C(=O)Nc2ccc(Nc3ccccc3)cc2)cc1Br was read as DT40 TDP1 no CPT 4.11µM*, HT1080 IDH1KD tx -26.2%, DT40 TDP1 CPT 6.51µM*, ALOX12 inh 18.3% and HT1080-NT tox -15.3%.
For COc1ccc(Cc2c(-c3ccco3)nc3ccc(Br)cn23)c(C)c1 the results were DT40 TDP1 no CPT inconclusive, HT1080 IDH1KD tx 20.6µM*, DT40 TDP1 CPT 20.6µM*, ALOX12 inh inconclusive, IL-1B inflam inh -23.4 and HT1080-NT tox inconclusive.
`Cc1cccc2cc(CN(Cc3nnnn3C3CCCCC3)C3CCCC3)c3nnnn3c12` gave DT40 TDP1 no CPT inconclusive, HT1080 IDH1KD tx 9.0%, DT40 TDP1 CPT 20.6µM*, ALOX12 inh 0.0%, IL-1B inflam inh inconclusive and HT1080-NT tox 15.9%.
COc1ccc(-c2cn3c(n2)sc2cc(C(=O)NCc4cccs4)ccc23)cc1 was read as DT40 TDP1 no CPT 13µM*, DT40 TDP1 CPT 10.3µM* and ALOX12 inh -28.4%.
COc1ccccc1CNC(=O)C[C@@H]1[C@H](O)CCC2[C@](C)(CO)[C@H](OC(=O)NC3CCCCC3)CC[C@]21C (stereo partly drawn) was read as ALOX12 inh 98.6%.
